Here are results for 37 molecules from PubChem BioAssay AID2205 (University of Pittsburgh Molecular Library Screening Center, 2009).

Among all 200,000 compounds or so, about 1,600 (0.8%) were called active.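 The calls were made as follows: active = plate Z-score above 3 for both tubulin-high and condensed-nucleus cell shares, with cell loss under 80%, at 10 µM; inactive = the rest, inconclusive results apart.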 The sample as a whole holds a higher share of actives than the screen did.

A short description of this assay: microtubule stabilizers in HeLa cells, primary screen, imaging, high-content imaging (AID 2205).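 As to % tubulin-high responders: anti alpha tubulin signal scored within the nucleus-defined area of each cell.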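 As to toxicity: 0% = mean cell density of plate MIN control wells and 100% = no cells.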 The note with it: HeLa tubulin immunostaining HCS, 24 h, at 10 µM; % Hoechst-high responders: measured here: nuclear condensation Hoechst responders, stronger effect = higher value, share of cells brighter than vehicle mean+2SD; % tubulin-high responders: stronger effect = higher value, share of cells brighter than vehicle mean+2SD; toxicity: measured here: cytotoxicity by cell density.
In the case of `Cc1ccc(S(=O)(=O)N(C)C2(C)CCS(=O)(=O)C2)cc1` (stereo unspecified), the % Hoechst-high responders turned out to be 1.21%, the % tubulin-high responders is 1.1% (inactive) and the toxicity turned out to be 7.98%.

Take `CCCCCCCCCCOC(=O)C[N+](C)(C)CC1CCCCC1O` (stereo unspecified): the % Hoechst-high responders stood at 2.44%, the % tubulin-high responders was 1.85% (inactive) and the toxicity was determined as 7.67%.

Turning to `COc1ccc(C(=O)Nc2ccc(F)cc2F)cc1`, the % Hoechst-high responders came out at 1.66%, the % tubulin-high responders was 1.84% (inactive) and the toxicity was 2.01%.

Regarding `CN1CCN(c2ccc(NC(=O)c3ccc4c(c3)[nH]c(=O)n4Cc3ccc(F)cc3)cc2)CC1`, the % Hoechst-high responders turned out to be 2.93%, the % tubulin-high responders is 3.59% (inactive) and the toxicity worked out at 6.48%.

Regarding `CCn1cc(CN2CCCC(CNS(=O)(=O)Cc3ccccc3)C2)cn1` (stereo unspecified), the % Hoechst-high responders was determined as 2.22%, the % tubulin-high responders is 3.89% (inactive) and the toxicity turned out to be 8.22%.

For `Cc1cc(C)n(-c2nc(C(F)(F)F)nc3ccccc23)n1`, the % Hoechst-high responders is 2.48%, the % tubulin-high responders is 5.42% (inactive) and the toxicity turned out to be 5.25%.

Consider `Cc1cc2cc3c(cc2nc1SCC(=O)Nc1c(C)cccc1C)CCC3`, for which the % Hoechst-high responders turned out to be 34.5%, the % tubulin-high responders was 47% (active) and the toxicity turned out to be 36.2%.

Regarding `O=[N+]([O-])c1cccc(Nc2c3ccccc3nc3ccccc23)c1`, the % Hoechst-high responders was determined as 32.2%, the % tubulin-high responders is 22% (active) and the toxicity is 46.2%.

Turning to `CC(C)OCCCNC(=O)c1cc(Sc2ccc(F)cc2)nc2ccccc12`, the % Hoechst-high responders worked out at 1.81%, the % tubulin-high responders was 1.25% (inactive) and the toxicity was found to be 6.52%.

As to `CCN(CC)c1ccc(S(=O)(=O)N2CCOCC2)cc1NC(=O)CSc1cccc[n+]1[O-]`, the % Hoechst-high responders was 1.88%, the % tubulin-high responders is 2.6% (inactive) and the toxicity stood at 2.07%.

As for `COC(=O)C1=C(Nc2ccc(OC)cc2)C=C(C)C(C(=O)OC)C1c1ccc(C)cc1` (stereo unspecified), the % Hoechst-high responders was 1.91%, the % tubulin-high responders is 2.3% (inactive) and the toxicity worked out at 12.1%.

Consider `CCOc1ccc2c(c1)C(c1ccc(C)cc1)=NNC(c1ccc(C)cc1)=N2`, for which the % Hoechst-high responders was 14.4%, the % tubulin-high responders was 37.8% (active) and the toxicity is 35.7%.

`CCC1(C(=O)c2ccccc2)C(c2cccc([N+](=O)[O-])c2)C1(C(=O)OC)C(=O)OC` (stereo unspecified): the % Hoechst-high responders is 2.35%, the % tubulin-high responders was 3.4% (inactive) and the toxicity turned out to be 3.29%.

As for `C/C(CCC(=O)OC[C@H]1O[C@H](C#Cc2ccccc2)C=C[C@@H]1Oc1ccc(C)cc1)=N\OC[C@@H](O)[C@H]1O[C@@H]2OC(C)(C)O[C@@H]2[C@H]1O`, the % Hoechst-high responders turned out to be 2.47%, the % tubulin-high responders is 2.74% (inactive) and the toxicity was determined as 9.27%.

As to `CCOC(=O)c1ccccc1NS(=O)(=O)c1ccc(OC)cc1`, the % Hoechst-high responders was found to be 15.7%, the % tubulin-high responders is 39.6% (active) and the toxicity was 61.3%.

Take `O=c1[nH]n(-c2ccc([N+](=O)[O-])cc2)c(=O)c2ccccc12`: the % Hoechst-high responders was 1.89%, the % tubulin-high responders was 3.4% (inactive) and the toxicity was determined as 9.65%.

Turning to `Cc1[nH]n(-c2ccccc2)c(=O)c1/C=N/NC(=O)c1ccoc1C`, the % Hoechst-high responders came out at 1.51%, the % tubulin-high responders is 1.79% (inactive) and the toxicity turned out to be 2.88%.

In the case of `Cc1cccc(C(=O)Nc2ccccc2C(=O)NCc2cccnc2)c1`, the % Hoechst-high responders was found to be 2.76%, the % tubulin-high responders was 2.92% (inactive) and the toxicity came out at 4.59%.

For the molecule `Cc1nn(C)cc1/C=N/NC(=O)c1sc2ccccc2c1Cl`, the % Hoechst-high responders came to 0.999%, the % tubulin-high responders was 1.5% (inactive) and the toxicity came to 12.2%.

Regarding `Fc1ccc2c(c1)C(c1cccnc1)=NNC(c1cccs1)=N2`, the % Hoechst-high responders was found to be 34.4%, the % tubulin-high responders was 13.2% (active) and the toxicity came to 33.1%.

As to `Cc1ccccc1C(=O)Nc1ccc(N2CCCCCC2)cc1`, the % Hoechst-high responders was determined as 34.7%, the % tubulin-high responders was 13.1% (active) and the toxicity amounted to 28.4%.

Take `CCOc1ccc(NC(=O)COc2ccc(C(=O)NC3CCCc4ccccc43)cc2OC)cc1` (stereo unspecified): the % Hoechst-high responders is 2.51%, the % tubulin-high responders was 5.53% (inactive) and the toxicity came to 4.7%.

For the molecule `COc1ccc(C2C(C#N)=C(N)Oc3cc(N)ccc32)cc1OC` (stereo unspecified), the % Hoechst-high responders is 17.3%, the % tubulin-high responders is 44.5% (active) and the toxicity was 68%.

Take `CCN1CCN(C(=O)c2ccccc2N(C)S(=O)(=O)c2ccc(C)cc2)CC1`: the % Hoechst-high responders amounted to 1.51%, the % tubulin-high responders was 2.85% (inactive) and the toxicity worked out at 4.04%.

In the case of `O=C(Cc1ccccc1)NC(=S)Nc1ccc(N2CCCCC2)cc1`, the % Hoechst-high responders came out at 2.7%, the % tubulin-high responders is 1.21% (inactive) and the toxicity worked out at 5.2%.

Take `O=C(O)CCN(Cc1ccccc1)S(=O)(=O)c1c(Cl)cccc1Cl`: the % Hoechst-high responders is 1.31%, the % tubulin-high responders was 2.16% (inactive) and the toxicity amounted to 1.51%.

For `COc1ccc(N2CCN(C(=O)C3CCN(S(=O)(=O)c4ccc(C)cc4)CC3)CC2)cc1`, the % Hoechst-high responders stood at 2.46%, the % tubulin-high responders is 4.98% (inactive) and the toxicity was found to be 9.28%.

`CC(Sc1nnc2c(n1)C1CCC2(C)C1(C)C)C(=O)Nc1ccccc1` (stereo unspecified): the % Hoechst-high responders came to 3%, the % tubulin-high responders was 3.52% (inactive) and the toxicity was 9.4%.

With `CC(=O)c1ccc(Oc2cc(C)nc(-n3nc(C)cc3C)n2)cc1`, the % Hoechst-high responders was determined as 57.9%, the % tubulin-high responders was 17.9% (active) and the toxicity came to 18.9%.

For `CCOC(=O)CSC1=C(C#N)C(c2ccco2)C(C(=O)OCc2ccccc2)=C(C)N1` (stereo unspecified), the % Hoechst-high responders was 31.7%, the % tubulin-high responders is 50.8% (active) and the toxicity came out at 30%.

On to `CS(=O)(=O)Nc1ccc(C2=NN(S(C)(=O)=O)C(c3cccs3)C2)cc1` (stereo unspecified), for which the % Hoechst-high responders was 1.8%, the % tubulin-high responders was 1.74% (inactive) and the toxicity was found to be 6.29%.

For `COc1ccc(-n2c(C)nn(CC3CC3)c2=O)cc1`, the % Hoechst-high responders was determined as 1.41%, the % tubulin-high responders was 0.918% (inactive) and the toxicity turned out to be 4.19%.

`CC1=C(C(=O)Nc2ccccc2)C(c2ccco2)C(C#N)=C(SCC(N)=O)N1` (stereo unspecified): the % Hoechst-high responders turned out to be 1.48%, the % tubulin-high responders is 1.69% (inactive) and the toxicity stood at 9.84%.

Regarding `Cc1cc(C)n(-c2cc(Oc3ccccc3)ncn2)n1`, the % Hoechst-high responders was found to be 0.881%, the % tubulin-high responders is 1.4% (inactive) and the toxicity turned out to be 3.38%.

As to `CC(=O)N1C(=O)/C(=C2\SC(=S)N(NC(=O)c3ccc(O)cc3)C2=O)c2ccccc21`, the % Hoechst-high responders was found to be 2.97%, the % tubulin-high responders was 2.55% (inactive) and the toxicity is 3.4%.

`COC(=O)c1ccc(NCC(=O)N2CCCCCC2)cc1`: the % Hoechst-high responders was determined as 2.09%, the % tubulin-high responders was 3.14% (inactive) and the toxicity was found to be 2.78%.

Regarding `Cc1cccc(CSc2nnc(NC(=O)CSc3nnc(C)s3)s2)c1`, the % Hoechst-high responders worked out at 1.18%, the % tubulin-high responders was 2.97% (inactive) and the toxicity came to 12.2%.
